Test results: the supplement of paper PMC10338343
± gives the standard deviation.

Experiments:
[1] = system: MILI (PIWIL2) piRISC loaded with L1MC piRNA (26 nt); assay: pre-steady-state target cleavage rate (min^-1); guide: L1MC piRNA 5'p-UAACUAAAUACUAUGCAAGCUGUAGG; higher = faster piRNA-guided slicing of the target
Summary of the method: (§1)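 In Cleave-'n-Seq, a transcribed, DNA-blocked target RNA library (0.1 nM) was combined with 1 nM active affinity-purified piRISC bearing one synthetic guide, with or without 500 nM GTSF1 partner protein. Reactions ran in HEPES–potassium acetate buffer at 33 °C for 0–8 or 0–960 min. Uncleaved targets were sequenced and normalised to depth and to weakly complementary targets, three trials were pooled, and k3 was capped at 0.0001 min^-1. The pre-steady-state cleavage rate was obtained by fitting a burst-and-steady-state model.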

[2] = system: EfPiwi piRISC loaded with L1MC piRNA (26 nt); assay: pre-steady-state target cleavage rate (min^-1); auxiliary factor: 500 nM Ephydatia muelleri Gtsf1; guide: L1MC piRNA 5'p-UAACUAAAUACUAUGCAAGCUGUAGG; MIWI and MILI are mouse PIWI proteins and EfPiwi is from a freshwater sponge; tags in brackets are library labels; higher = faster piRNA-guided slicing of the target
Summary of the method: as §1

[3] = auxiliary factor: 500 nM mouse GTSF1
[4] = auxiliary factor: none (no GTSF1)

Row | Sequence | pre-steady-state target cleavage rate [1, 3] | pre-steady-state target cleavage rate [1, 4] | pre-steady-state target cleavage rate [2]
1 | UCCUGGAUGUGGUUGCAUAGUAUAUAGUUA | 0.158 ± 0.023 | 0.00921 ± 0.0037 | 0.00747 ± 0.0056
2 | UCCUGGAUCAGCUAGCAUAGUAUUUAGUAA | 0.219 ± 0.012 | 0.00665 ± 0.0023 | 0.00362 ± 0.0032
3 | UCCUCCUACUCCUUGCAUAGUAUUUAGUAA | 0.147 ± 0.017 | 0.00285 ± 0.0024 | 0.00518 ± 0.0033
4 | UCCUGCUACAGCUAGCAUACUAUUUAGUUA | 0.112 ± 0.018 | 0.0037 ± 0.0024 | 0.0063 ± 0.0019
5 | UCCUGGAACAGCUUGGCAUAGUAUUUAGUUA | 0.48 ± 0.097 | 0.00632 ± 0.0027 | 0.0094 ± 0.0031
6 | UCCUGGAUCAGCUUGCAUAGUAUUUUAGUUA | 0.23 ± 0.025 | 0.0107 ± 0.0028 | 0.0214 ± 0.0071
7 | UCCUCCUAGAGGUUGCAUAGUAUUUAGUUA | 0.205 ± 0.011 | 0.00716 ± 0.0022 | 0.0153 ± 0.0029
8 | UCCUCCUUCAGCUUGCAAAGUAUUUAGUUA | 0.162 ± 0.015 | 0.00632 ± 0.0021 | 0.0828 ± 0.021
9 | UCCUGGUACAGCUUGCAUAGUAUUAUGUUA | 0.131 ± 0.032 | 0.00435 ± 0.0031 | 0.00349 ± 0.0025
10 | UCCUCCUUGAGCUUGCAUAGUAUUUAGUUA | 0.216 ± 0.018 | 0.0051 ± 0.0021 | 0.0223 ± 0.0062
